Some test systems named below: DU-145 prostate; K-562 leukemia; MDA-MB-231 breast; RXF 393 renal; SF-268 CNS; SF-295 CNS; SF-539 CNS; UACC-257 melanoma; M14 melanoma; HCT-15 colon; HT29 colon; SNB-75 CNS; SNB-19 CNS; PC-3 prostate; SK-MEL-5 melanoma; UACC-62 melanoma; LOX IMVI melanoma; SK-MEL-28 melanoma; MALME-3M melanoma; U251 CNS.
What all share (assay): NCI-60 one-dose screen, 48 h (100 = growth as untreated, 0 = no growth, -100 = all killed)
Conditions in all cases: 10 µM

SMILES strings stand for the structures. The panel holds about 83,000 compounds, 20% with a hit somewhere; the sample as a whole holds those more often.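 For each line, cells grew in 96-well plates with the test compound present at a single concentration for 48 hours.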 Unmarked numbers belong to inactive results. Calls of active or inactive are those of the source. The calls were made as follows: active = growth percent below 10; inactive = the rest.

For the compound `COc1ccc(-c2nn(-c3cccc(Cl)c3)cc2-c2c(C#N)c(=O)n3[nH]c(-c4ccccc4)nc3c2C#N)cc1`, the growth was 102% in the test on DU-145 prostate; 78.3% in the test on K-562 leukemia; 87.1% with MDA-MB-231 breast; 95.9% in the test with RXF 393 renal; 101% in the test on SF-268 CNS; 58.8% in the test on SF-295 CNS. For the same compound, the growth in the test on SF-539 CNS was 100%; in the test on UACC-257 melanoma, 110%; in the test on M14 melanoma, 109%; in the test with HCT-15 colon it was 93.4%; in the test with HT29 colon, 96.9%; with SNB-75 CNS it was 80.3%. Also, the growth in the test with SNB-19 CNS is 90.9%; in the test on PC-3 prostate, 101%; with SK-MEL-5 melanoma it was 96.4%; in the test on UACC-62 melanoma it was 99.3%; in the test with LOX IMVI melanoma, 87.6%; in the test on SK-MEL-28 melanoma, 115%.

As for `CC(=O)O[C@@]12CO[C@@H]1C[C@H](O)[C@@]1(C)C(=O)[C@H](O)C3=C(C)[C@@H](OC(=O)[C@H](O)[C@@H](NC(=O)OC(C)(C)C)c4ccccc4)C[C@@](O)([C@@H](OC(=O)c4ccccc4)C12)C3(C)C` (stereo partly drawn), the growth is -10.4% (active) with DU-145 prostate; 76.5% with MALME-3M melanoma; 45.5% with MDA-MB-231 breast; 23.7% in the test with RXF 393 renal; 51.8% with SF-268 CNS; -23% (active) in the test on SF-295 CNS. Moreover, the growth in the test on SF-539 CNS was 23%; with UACC-257 melanoma, 74%; in the test on M14 melanoma it was 36%; with HCT-15 colon, 16.5%; in the test on HT29 colon, 6.02% (active); in the test with SNB-75 CNS, -2.3% (active). Besides, the growth was 37.8% with SNB-19 CNS; 24.2% in the test with U251 CNS; 28.6% with SK-MEL-5 melanoma; 52.5% in the test with UACC-62 melanoma; 44.6% in the test on LOX IMVI melanoma; 77.9% in the test with SK-MEL-28 melanoma.

For the compound `COc1ccccc1N1CCCSC1=Nc1ccccc1`, the growth in the test on DU-145 prostate was 99.7%; in the test with K-562 leukemia, 78.4%; with MDA-MB-231 breast it was 101%; in the test with SF-268 CNS it was 99%; in the test with SF-295 CNS it was 80.2%; with SF-539 CNS, 98.9%. Moreover, the growth in the test on UACC-257 melanoma was 43.7%; with M14 melanoma it was 63.3%; with HCT-15 colon it was 115%; in the test on HT29 colon, 150%; in the test with SNB-75 CNS, 232%; with SNB-19 CNS, 92.9%. Moreover, the growth in the test on U251 CNS is 105%; with SK-MEL-5 melanoma, 96.6%; with UACC-62 melanoma it was 99.9%; in the test with LOX IMVI melanoma, 92.5%; in the test with SK-MEL-28 melanoma, 95.9%.

As to `CCN(CC)CCCC(C)N=C(C1=C(C(=NC(C)CCCN(CC)CC)c2cccc(OC)c2)C(=O)NC1=O)c1cccc(OC)c1` (stereo not drawn), the growth with DU-145 prostate is -5.08% (active); in the test with K-562 leukemia, -44.2% (active); in the test with RXF 393 renal it was -64.8% (active); in the test with SF-268 CNS, -29.5% (active); in the test on SF-295 CNS, -53.5% (active); in the test on SF-539 CNS it was -85.3% (active). In addition, the growth in the test with UACC-257 melanoma was -95.2% (active); with M14 melanoma, -77.5% (active); in the test with HCT-15 colon, -30.7% (active); in the test on HT29 colon, -10.5% (active); in the test on SNB-75 CNS, -28.5% (active); with SK-MEL-5 melanoma, -93.8% (active). Also, the growth in the test on UACC-62 melanoma was -75.4% (active); with LOX IMVI melanoma, -73.9% (active); in the test on SK-MEL-28 melanoma, -69.1% (active).

For `C=C1CCC2(C#N)[C@H]3[C@H](CC[C@@H]2C)[C@@H](C)C[C@@H](CC(C)(C)NC(=O)CN2CCC2=O)[C@H]13` (stereo partly drawn), the growth in the test with DU-145 prostate is 89.5%; in the test on MALME-3M melanoma, 83.2%; with MDA-MB-231 breast it was 47.6%; with RXF 393 renal, 55.5%; in the test on SF-268 CNS, 63.3%; with SF-295 CNS, 60.5%. For the same compound, the growth in the test with SF-539 CNS was 47%; with UACC-257 melanoma, 80.8%; with M14 melanoma, 54.9%; with HCT-15 colon, 47.3%; in the test with HT29 colon, 75.6%; with SNB-75 CNS it was 57.4%. The growth was 40.2% with SNB-19 CNS; 33.6% in the test with U251 CNS; 17.8% with PC-3 prostate; 27.4% in the test on SK-MEL-5 melanoma; 48.5% in the test on UACC-62 melanoma; 54.2% in the test on LOX IMVI melanoma. The growth in the test on SK-MEL-28 melanoma is 73.9%.

Regarding `Cc1cc(CC(C)CC(C)(C)C)n(O)c(=O)c1` (stereo not drawn) (tested in a mixture with another compound), the growth was 19.5% in the test with DU-145 prostate; 8.49% (active) in the test with MALME-3M melanoma; 38.3% with MDA-MB-231 breast; 42.1% in the test with RXF 393 renal; 14.4% in the test with SF-268 CNS; 6.87% (active) with SF-295 CNS. Also, the growth with SF-539 CNS is 6.73% (active); with UACC-257 melanoma it was -1.79% (active); in the test on M14 melanoma, -35.9% (active); in the test on HCT-15 colon it was 23.8%; in the test on HT29 colon it was 53.2%; with SNB-75 CNS it was 16.7%. For the same compound, the growth is 26% with SNB-19 CNS; 17.8% in the test with U251 CNS; -1.17% (active) in the test with SK-MEL-5 melanoma; -8.65% (active) in the test with UACC-62 melanoma; 7.96% (active) in the test with LOX IMVI melanoma; 25.1% in the test with SK-MEL-28 melanoma.

`COc1ccc(CCN2CCC(Nc3nc4ccccc4n3Cc3ccc(F)cc3)CC2)cc1`: the growth with DU-145 prostate was 46.4%; in the test on MALME-3M melanoma, -79.5% (active); in the test with MDA-MB-231 breast it was -31.5% (active); in the test on RXF 393 renal, -67.8% (active); in the test with SF-268 CNS, 27.7%; with SF-295 CNS, -85.7% (active). Also, the growth is -81% (active) in the test on SF-539 CNS; -81.7% (active) with UACC-257 melanoma; -99.4% (active) in the test on M14 melanoma; -23% (active) in the test with HCT-15 colon; -53.6% (active) with HT29 colon; -29.9% (active) with SNB-75 CNS. The growth was 40.6% in the test with SNB-19 CNS; -70.9% (active) in the test on U251 CNS; 29.4% in the test on PC-3 prostate; -100% (active) in the test on SK-MEL-5 melanoma; -87.9% (active) with LOX IMVI melanoma; -76.7% (active) with SK-MEL-28 melanoma.

For the compound `Cc1cc(C(C#N)c2ccc(Cl)cc2)c(Cl)cc1NC(=O)c1cc(I)cc(I)c1O` (stereo not drawn), the growth in the test on DU-145 prostate was 72.7%; in the test on MALME-3M melanoma it was 58.1%; in the test with MDA-MB-231 breast, 46.6%; in the test with RXF 393 renal, 48.9%; in the test on SF-268 CNS, 33.7%; with SF-295 CNS, -20.9% (active). In addition, the growth was 31.5% with SF-539 CNS; 71.3% in the test with UACC-257 melanoma; 32.3% with M14 melanoma; 28.8% in the test with HCT-15 colon; 58% in the test on HT29 colon; 112% in the test on SNB-75 CNS. Moreover, the growth is 39.3% in the test with SNB-19 CNS; 40.4% in the test with U251 CNS; 13.8% with PC-3 prostate; 13.1% in the test on SK-MEL-5 melanoma; 11.5% in the test with UACC-62 melanoma; 75.1% in the test with LOX IMVI melanoma. Moreover, the growth in the test with SK-MEL-28 melanoma was 63.5%.

In the case of `O=C(Nc1ccc(OCc2nnc(-c3ccc(Cl)cc3)o2)c(F)c1)Nc1ccc(Cl)c(C(F)(F)F)c1`, the growth in the test on DU-145 prostate was 9.34% (active); with K-562 leukemia it was 11.2%; with RXF 393 renal, -10.2% (active); in the test on SF-268 CNS, 22.5%; in the test on SF-295 CNS, 1.05% (active); in the test on SF-539 CNS, 12.3%. The growth with UACC-257 melanoma is -4.65% (active); in the test with M14 melanoma it was 3.31% (active); in the test with HCT-15 colon it was 9.78% (active); in the test on HT29 colon, -3.97% (active); in the test on SNB-75 CNS, 20.4%; with U251 CNS, -2.02% (active). Besides, the growth in the test on PC-3 prostate is 5.92% (active); in the test with SK-MEL-5 melanoma it was -35.7% (active); in the test with LOX IMVI melanoma it was 3.22% (active); in the test on SK-MEL-28 melanoma, 20.2%.

Source of the values: PubChem BioAssay (NCI).
